Measured values published in the supplement of paper PMC6992640.

How the values were obtained:
HCI01 = cells of a triple-negative basal-like breast cancer xenograft; assay: cell viability of combination (% of vehicle); higher = less cytotoxic; conditions: 1 µM; 72 h; partner dose: 10 nM
Method: (§1)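 PDX cells were treated for 72 h with each drug at 1 µM plus carfilzomib (10 nM; 100 nM for WHIM2). Luciferase viability is expressed as percent of vehicle.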

UCD52 = cells of a triple-negative basal-like breast cancer xenograft; assay: as above; conditions: 1 µM; 72 h; partner dose: 10 nM
Method: as §1

Cl.OC(CNCC(O)C1CCc2cc(F)ccc2O1)C1CCc2cc(F)ccc2O1 (stereo not drawn) [Nebivolol] + CC(C)C[C@H](NC(=O)[C@H](CCc1ccccc1)NC(=O)CN1CCOCC1)C(=O)N[C@@H](Cc1ccccc1)C(=O)N[C@@H](CC(C)C)C(=O)[C@@]1(C)CO1 [Carfilzomib]
cell viability of combination (HCI01): 72.5 | cell viability of combination (UCD52): 64.3

CN1CCN(c2ccc(C(=O)/N=c3\[nH][nH]c4ccc(Cc5cc(F)cc(F)c5)cc34)c(NC3CCOCC3)c2)CC1 [Entrectinib] + CC(C)C[C@H](NC(=O)[C@H](CCc1ccccc1)NC(=O)CN1CCOCC1)C(=O)N[C@@H](Cc1ccccc1)C(=O)N[C@@H](CC(C)C)C(=O)[C@@]1(C)CO1 [Carfilzomib]
cell viability of combination (HCI01): 90.7 | cell viability of combination (UCD52): 45

CCN(CC)CCNC(=O)c1c(C)[nH]c(C=C2C(=O)Nc3ccc(F)cc32)c1C [Sunitinib] + CC(C)C[C@H](NC(=O)[C@H](CCc1ccccc1)NC(=O)CN1CCOCC1)C(=O)N[C@@H](Cc1ccccc1)C(=O)N[C@@H](CC(C)C)C(=O)[C@@]1(C)CO1 [Carfilzomib]
cell viability of combination (HCI01): 66 | cell viability of combination (UCD52): 59.3

CCOc1cc2ncc(C#N)c(Nc3ccc(OCc4ccccn4)c(Cl)c3)c2cc1NC(=O)C=CCN(C)C [Neratinib (HKI-272)] + CC(C)C[C@H](NC(=O)[C@H](CCc1ccccc1)NC(=O)CN1CCOCC1)C(=O)N[C@@H](Cc1ccccc1)C(=O)N[C@@H](CC(C)C)C(=O)[C@@]1(C)CO1 [Carfilzomib]
cell viability of combination (HCI01): 87.8 | cell viability of combination (UCD52): 48.7

Clc1ccc(COC(Cn2ccnc2)c2ccc(Cl)cc2Cl)cc1.O=[N+]([O-])O (stereo not drawn) [Econazole nitrate] + CC(C)C[C@H](NC(=O)[C@H](CCc1ccccc1)NC(=O)CN1CCOCC1)C(=O)N[C@@H](Cc1ccccc1)C(=O)N[C@@H](CC(C)C)C(=O)[C@@]1(C)CO1 [Carfilzomib]
cell viability of combination (HCI01): 89.1 | cell viability of combination (UCD52): 59.8

Clc1ccc(COC(Cn2ccnc2)c2ccc(Cl)cc2Cl)c(Cl)c1.O=[N+]([O-])O (stereo not drawn) [Miconazole Nitrate] + CC(C)C[C@H](NC(=O)[C@H](CCc1ccccc1)NC(=O)CN1CCOCC1)C(=O)N[C@@H](Cc1ccccc1)C(=O)N[C@@H](CC(C)C)C(=O)[C@@]1(C)CO1 [Carfilzomib]
cell viability of combination (HCI01): 87.1 | cell viability of combination (UCD52): 59.3

COC1=C(OC)C(=O)C(CCCCCCCCCCO)=C(C)C1=O [Idebenone] + CC(C)C[C@H](NC(=O)[C@H](CCc1ccccc1)NC(=O)CN1CCOCC1)C(=O)N[C@@H](Cc1ccccc1)C(=O)N[C@@H](CC(C)C)C(=O)[C@@]1(C)CO1 [Carfilzomib]
cell viability of combination (HCI01): 82.8 | cell viability of combination (UCD52): 62

CC(C)Nc1cc(-c2c[nH]c(C(=O)NC(CO)c3cccc(Cl)c3)c2)c(Cl)cn1 (stereo not drawn) + CC(C)C[C@H](NC(=O)[C@H](CCc1ccccc1)NC(=O)CN1CCOCC1)C(=O)N[C@@H](Cc1ccccc1)C(=O)N[C@@H](CC(C)C)C(=O)[C@@]1(C)CO1 [Carfilzomib]
cell viability of combination (HCI01): 94 | cell viability of combination (UCD52): 48.9

COC(=O)NC(C(=O)N1CCCC1c1ncc(-c2ccc(-c3ccc(-c4cnc(C5CCCN5C(=O)C(NC(=O)OC)C(C)C)[nH]4)cc3)cc2)[nH]1)C(C)C (stereo not drawn) + CC(C)C[C@H](NC(=O)[C@H](CCc1ccccc1)NC(=O)CN1CCOCC1)C(=O)N[C@@H](Cc1ccccc1)C(=O)N[C@@H](CC(C)C)C(=O)[C@@]1(C)CO1 [Carfilzomib]
cell viability of combination (HCI01): 70.8 | cell viability of combination (UCD52): 60.4

CCCCCCCCCCCC1=C(O)C(=O)C=C(O)C1=O [Embelin] + CC(C)C[C@H](NC(=O)[C@H](CCc1ccccc1)NC(=O)CN1CCOCC1)C(=O)N[C@@H](Cc1ccccc1)C(=O)N[C@@H](CC(C)C)C(=O)[C@@]1(C)CO1 [Carfilzomib]
cell viability of combination (HCI01): 71.1 | cell viability of combination (UCD52): 55.5

CC(C)(C)NC(=O)C1CC2CCCCC2CN1CC(O)C(Cc1ccccc1)NC(=O)C(CC(N)=O)NC(=O)c1ccc2ccccc2n1.CS(=O)(=O)O (stereo not drawn) [Saquinavir mesylate] + CC(C)C[C@H](NC(=O)[C@H](CCc1ccccc1)NC(=O)CN1CCOCC1)C(=O)N[C@@H](Cc1ccccc1)C(=O)N[C@@H](CC(C)C)C(=O)[C@@]1(C)CO1 [Carfilzomib]
cell viability of combination (HCI01): 79.5 | cell viability of combination (UCD52): 60.2

CCOC(=O)c1c(CSc2ccccc2)n(C)c2cc(Br)c(O)c(CN(C)C)c12.Cl [Arbidol HCl] + CC(C)C[C@H](NC(=O)[C@H](CCc1ccccc1)NC(=O)CN1CCOCC1)C(=O)N[C@@H](Cc1ccccc1)C(=O)N[C@@H](CC(C)C)C(=O)[C@@]1(C)CO1 [Carfilzomib]
cell viability of combination (HCI01): 76.6 | cell viability of combination (UCD52): 58.5

COc1cc(C(=O)NS(=O)(=O)c2ccccc2C)ccc1Cc1cn(C)c2ccc(NC(=O)OC3CCCC3)cc12 [Zafirlukast] + CC(C)C[C@H](NC(=O)[C@H](CCc1ccccc1)NC(=O)CN1CCOCC1)C(=O)N[C@@H](Cc1ccccc1)C(=O)N[C@@H](CC(C)C)C(=O)[C@@]1(C)CO1 [Carfilzomib]
cell viability of combination (HCI01): 83.2 | cell viability of combination (UCD52): 65

COc1cccc2c1C(=O)c1c(O)c3c(c(O)c1C2=O)CC(O)(C(=O)CO)CC3OC1CC(N)C(O)C(C)O1.Cl (stereo not drawn) [Epirubicin HCl] + CC(C)C[C@H](NC(=O)[C@H](CCc1ccccc1)NC(=O)CN1CCOCC1)C(=O)N[C@@H](Cc1ccccc1)C(=O)N[C@@H](CC(C)C)C(=O)[C@@]1(C)CO1 [Carfilzomib]
cell viability of combination (HCI01): 73.9 | cell viability of combination (UCD52): 21

Clc1ccc(C(Cn2ccnc2)OCc2ccsc2Cl)c(Cl)c1 (stereo not drawn) [Tioconazole] + CC(C)C[C@H](NC(=O)[C@H](CCc1ccccc1)NC(=O)CN1CCOCC1)C(=O)N[C@@H](Cc1ccccc1)C(=O)N[C@@H](CC(C)C)C(=O)[C@@]1(C)CO1 [Carfilzomib]
cell viability of combination (HCI01): 88.4 | cell viability of combination (UCD52): 62.5

COC(=O)c1ccc2c(c1)NC(=O)C2=C(Nc1ccc(N(C)C(=O)CN2CCN(C)CC2)cc1)c1ccccc1 [Nintedanib (BIBF 1120)] + CC(C)C[C@H](NC(=O)[C@H](CCc1ccccc1)NC(=O)CN1CCOCC1)C(=O)N[C@@H](Cc1ccccc1)C(=O)N[C@@H](CC(C)C)C(=O)[C@@]1(C)CO1 [Carfilzomib]
cell viability of combination (HCI01): 76.4 | cell viability of combination (UCD52): 37.5

COc1cc(Nc2ncc(F)c(Nc3ccc4c(n3)N(COP(=O)(O)O)C(=O)C(C)(C)O4)n2)cc(OC)c1OC [Fostamatinib (R788)] + CC(C)C[C@H](NC(=O)[C@H](CCc1ccccc1)NC(=O)CN1CCOCC1)C(=O)N[C@@H](Cc1ccccc1)C(=O)N[C@@H](CC(C)C)C(=O)[C@@]1(C)CO1 [Carfilzomib]
cell viability of combination (HCI01): 119 | cell viability of combination (UCD52): 64.9

CCCCc1oc2ccc(NS(C)(=O)=O)cc2c1C(=O)c1ccc(OCCCN(CCCC)CCCC)cc1 [Dronedarone] + CC(C)C[C@H](NC(=O)[C@H](CCc1ccccc1)NC(=O)CN1CCOCC1)C(=O)N[C@@H](Cc1ccccc1)C(=O)N[C@@H](CC(C)C)C(=O)[C@@]1(C)CO1 [Carfilzomib]
cell viability of combination (HCI01): 76.1 | cell viability of combination (UCD52): 59.3

CCOC(=O)C1=C(COCCN)NC(C)=C(C(=O)OC)C1c1ccccc1Cl (stereo not drawn) [Amlodipine] + CC(C)C[C@H](NC(=O)[C@H](CCc1ccccc1)NC(=O)CN1CCOCC1)C(=O)N[C@@H](Cc1ccccc1)C(=O)N[C@@H](CC(C)C)C(=O)[C@@]1(C)CO1 [Carfilzomib]
cell viability of combination (HCI01): 113 | cell viability of combination (UCD52): 62.5

C1=C\COCc2cc(ccc2OCCN2CCCC2)Nc2nccc(n2)-c2cccc(c2)COC/1 [Pacritinib] + CC(C)C[C@H](NC(=O)[C@H](CCc1ccccc1)NC(=O)CN1CCOCC1)C(=O)N[C@@H](Cc1ccccc1)C(=O)N[C@@H](CC(C)C)C(=O)[C@@]1(C)CO1 [Carfilzomib]
cell viability of combination (HCI01): 58.2 | cell viability of combination (UCD52): 57.9

COc1cccc2c1C(=O)c1c(O)c3c(c(O)c1C2=O)CC(O)(C(=O)CO)CC3OC1CC(N)C(O)C(C)O1 (stereo not drawn) [Doxorubicin] + CC(C)C[C@H](NC(=O)[C@H](CCc1ccccc1)NC(=O)CN1CCOCC1)C(=O)N[C@@H](Cc1ccccc1)C(=O)N[C@@H](CC(C)C)C(=O)[C@@]1(C)CO1 [Carfilzomib]
cell viability of combination (HCI01): 55.4 | cell viability of combination (UCD52): 28.3

C=C1C(=CC=C2CCCC3(C)C2CCC3C(C)CCCC(C)(C)O)CC(O)CC1O (stereo not drawn) [Calcitriol] + CC(C)C[C@H](NC(=O)[C@H](CCc1ccccc1)NC(=O)CN1CCOCC1)C(=O)N[C@@H](Cc1ccccc1)C(=O)N[C@@H](CC(C)C)C(=O)[C@@]1(C)CO1 [Carfilzomib]
cell viability of combination (HCI01): 53.8 | cell viability of combination (UCD52): 38.4

CC(C)N=c1cc2n(-c3ccc(Cl)cc3)c3ccccc3nc-2cc1Nc1ccc(Cl)cc1 [Clofazimine] + CC(C)C[C@H](NC(=O)[C@H](CCc1ccccc1)NC(=O)CN1CCOCC1)C(=O)N[C@@H](Cc1ccccc1)C(=O)N[C@@H](CC(C)C)C(=O)[C@@]1(C)CO1 [Carfilzomib]
cell viability of combination (HCI01): 71.9 | cell viability of combination (UCD52): 62.7

CCCSc1nc(NC2CC2c2ccc(F)c(F)c2)c2nnn(C3CC(OCCO)C(O)C3O)c2n1 (stereo not drawn) [Ticagrelor] + CC(C)C[C@H](NC(=O)[C@H](CCc1ccccc1)NC(=O)CN1CCOCC1)C(=O)N[C@@H](Cc1ccccc1)C(=O)N[C@@H](CC(C)C)C(=O)[C@@]1(C)CO1 [Carfilzomib]
cell viability of combination (HCI01): 95.1 | cell viability of combination (UCD52): 54.3
